In assay [1] the target is Mitogen-activated protein kinase 7 (Homo sapiens) (UniProt Q13164). Put plainly: Gal4-ERK5 driven luciferase induction – cell-based, HTS, primary screen (AID 1508626;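 active = luciferase signal above three times the same-plate solvent-only control wells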;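 note: luciferase driven by Gal4-ERK5 fusion binding five Gal4 sites before minimal TATA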). As to conditions: HeLa Gal4-ERK5 transactivation, 18 h, at 5 µM, stronger effect = higher value.
A short description of assay [2]: compounds altering viability of human ES cells (AID 493140; call rule not given here;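 note: cells exposed to compounds for four days before counting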). As to conditions: human embryonic stem cell survival screen; stronger effect = higher value.
A short description of assay [3]: viability loss in pontine glioma line – cell-based, JHH-DIPG-1, MIPE4.0, CellTiter-Glo, qHTS, dose response (AID 1347062; cut-off not given, nearly all actives have AC50 up to about 27 µM). As to conditions: JHH-DIPG-1 viability, CellTiter-Glo ATP luminescence. A general note: Cellular ATP, detected with luciferase, serves as a proxy for viable cell number.
Assay [4] can be described thus: viability loss in pontine glioma line – cell-based, SU-DIPG-IV, MIPE4.0, CellTiter-Glo, qHTS, dose response (AID 1347063; cut-off not given, nearly all actives have AC50 up to about 30 µM;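 note: compound exposure lasted 48 hours before the viability readout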). As to conditions: CellTiter-Glo ATP luminescence.
Assay [5] in a line: compounds altering HSF1 focus formation in cells – imaging, Selleck Cancer Library (AID 1347162; in the data active = plate-normalised HSF1 focus index below about 0.46). As to conditions: human cells, HSF1 nuclear foci imaging, at 10 µM; SSMD: measured here: HSF1 foci SSMD mean; cell count: measured here: cell number; plate-normalised HSF1 focus index: stronger effect = lower value.
Assay [6] in a line: growth inhibition, single agent or in combination, cell-based, chromothripsis tumors, cisplatin or BGB combos (AID 1671449).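 Note: cells exposed for 96 hours; 0% = vehicle DMSO and 100% = killing by high DMSO.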 As to conditions: LFS_MB_P medulloblastoma cells.
A short description of assay [7]: growth inhibition, single agent and combos, cell-based, chromothripsis tumors, cisplatin or BGB combos (AID 1671450).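 Note: cells exposed to compound for four days; 0% = vehicle DMSO and 100% = cell killing by high DMSO.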 As to conditions: HDN33 neuroblastoma cells, stronger effect = higher value.
The nature of assay [8]: growth inhibition, single agents and combos, ICB984, cell-based, cisplatin or BGB combos, synergistic combos for chromothripsis tumors (AID 1671451; call rule not given here;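 note: cells exposed for 96 hours before readout; 0% = vehicle DMSO and 100% = killing by high DMSO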). As to conditions: ICB984 medulloblastoma cells, drug combinations, stronger effect = higher value.
Assay [9] is described as follows: growth inhibition, single agents and combos, HTB85, cell-based, BGB or cisplatin IC20 combos, synergistic combos for chromothripsis tumors (AID 1671453).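 Note: cells exposed for 96 hours before readout; 0% = vehicle DMSO and 100% = high DMSO killing control.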 As to conditions: HTB85 osteosarcoma cells, drug combinations, stronger effect = higher value.
The nature of assay [10]: growth inhibition, MDA-MB-436, cell-based, BGB or cisplatin combos, synergistic combos for chromothripsis tumors (AID 1671458; call rule not given here;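 note: cells exposed for 96 hours; 0% = vehicle DMSO and 100% = killing by high DMSO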). As to conditions: MDA-MB-436 breast carcinoma growth inhibition, drug combinations, stronger effect = higher value.
Assay [11] is described as follows: BT084 cell growth, single and combined drugs, ICGC_MB145, cisplatin and BGB IC40 combos (AID 1671461).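 Note: cells exposed to drugs for 96 hours; 0% = vehicle DMSO and 100% = high DMSO full killing control.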 As to conditions: BT084 medulloblastoma cells, drug combinations, stronger effect = higher value.
A short description of assay [12]: RCMB18 cell growth, single agent and combined, cisplatin and BGB IC40 combos (AID 1671462).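 Note: cells exposed to compound for four days.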 As to conditions: RCMB18 medulloblastoma cells, stronger effect = higher value.
Assay [13] can be described thus: CRL1545 cell growth, single agent and combined, cisplatin and BGB IC20 combos (AID 1671464).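 Note: cells exposed to compound for 96 hours before readout; 0% = vehicle DMSO and 100% = high DMSO killing control.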 As to conditions: CRL1545 osteosarcoma cells, stronger effect = higher value.
The mark [14] stands for this setting: measured here: with BGB IC20 combination, at 0.5 µM.
[15] abbreviates: measured here: with cisplatin IC20 combination, at 0.5 µM.

Where “and” joins values, the source holds several entries; their conditions need not be identical. Equal entries are not always repeated. Results filed as inconclusive are left out. Calls of active or inactive are those of the source. Cut-off read from the data, not from the text of the source, unless noted: active = inhibition above about 80%; inactive = the rest.

One may read the AC50 as the concentration giving half of the maximal activity seen. By inhibition is commonly meant the drop in the measured response relative to a control, in per cent.

Mitogen-activated protein kinase 7 (Homo sapiens), sequence (Q13164 whole entry, looked up, the tested form may be a part): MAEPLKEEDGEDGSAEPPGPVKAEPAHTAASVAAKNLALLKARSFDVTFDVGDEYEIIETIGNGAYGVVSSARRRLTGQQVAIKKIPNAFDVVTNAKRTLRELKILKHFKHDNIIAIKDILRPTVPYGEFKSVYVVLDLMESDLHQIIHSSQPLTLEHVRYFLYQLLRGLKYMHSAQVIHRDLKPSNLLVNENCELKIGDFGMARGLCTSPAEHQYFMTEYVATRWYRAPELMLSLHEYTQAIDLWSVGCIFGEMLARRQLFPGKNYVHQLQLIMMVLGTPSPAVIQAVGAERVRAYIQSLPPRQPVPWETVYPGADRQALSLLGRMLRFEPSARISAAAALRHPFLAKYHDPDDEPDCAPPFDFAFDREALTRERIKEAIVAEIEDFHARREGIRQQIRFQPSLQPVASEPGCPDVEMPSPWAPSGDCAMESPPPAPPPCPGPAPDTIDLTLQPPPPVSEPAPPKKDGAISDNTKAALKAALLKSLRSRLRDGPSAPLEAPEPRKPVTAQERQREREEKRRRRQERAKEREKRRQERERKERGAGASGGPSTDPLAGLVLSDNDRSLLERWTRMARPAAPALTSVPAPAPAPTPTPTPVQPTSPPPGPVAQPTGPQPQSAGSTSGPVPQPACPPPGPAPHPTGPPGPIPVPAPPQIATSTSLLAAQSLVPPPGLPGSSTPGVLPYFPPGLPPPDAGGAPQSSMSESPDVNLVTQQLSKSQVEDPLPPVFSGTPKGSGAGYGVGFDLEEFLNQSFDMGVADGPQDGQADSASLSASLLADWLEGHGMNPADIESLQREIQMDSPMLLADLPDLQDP

In the case of `CCN(CC)CCOc1ccc2c(c1)C(=O)c1cc(OCCN(CC)CC)ccc1-2`, in [1], the luciferase signal is 108 AU (inactive).

Turning to `CN(C)CCCOc1nn(Cc2ccccc2)c2ccccc12`, in [2], the survival is 9 (inactive). The luciferase signal in [1] is 92 AU (inactive).

As to `COc1cc(N)c(Cl)cc1C(=O)NC1CCN(CCCOc2ccc(F)cc2)CC1OC` (stereo unspecified), in assay [2], the survival was 0.75 (inactive).

Turning to `NC(=O)c1cc[n+](CC2=C(C(=O)[O-])N3C(=O)[C@@H](NC(=O)Cc4cccs4)[C@H]3SC2)cc1`, the survival in assay [2] is 16 (inactive).

Regarding `CCOC(=O)c1ccc(O)cc1`, the luciferase signal in assay [1] is 64 AU (inactive).

For the compound `O=C(Nc1ccc(C(=O)O)c(O)c1)c1ccccc1`, in assay [1], the luciferase signal was 48 AU (inactive).

Regarding `CC(O)Cn1cnc2c1c(=O)n(C)c(=O)n2C` (stereo unspecified), the survival in [2] is 7 (inactive). Moreover, in assay [1], the luciferase signal is 104 AU (inactive).

Consider `O=C1c2ccccc2C(=O)C1c1ccc(Br)cc1`, for which, in [1], the luciferase signal is 56 AU (inactive).

As for `Nc1nc(Cl)nc2c1ncn2[C@@H]1O[C@H](CO)[C@@H](O)[C@@H]1F`, in assay [3], the outcome was inactive. For the same compound, the AC50 in assay [4] was 33.2 nM (active). The compound further gave an SSMD in assay [5] of -4.45. In addition, the cell count in assay [5] was 7490. For the same compound, the plate-normalised HSF1 focus index in assay [5] was 0.84 (inactive). The inhibition is -3.9% (inactive) and -14.3% (inactive) in assay [6] (at 0.5 µM, stronger effect = higher value); -8.83% and 6.96% in assay [6] (measured here: combination with BGB IC20, at 0.005 µM); -20.3% and 1.78% in assay [6] (measured here: combination with BGB IC40, at 0.005 µM); -15.7% and -36.2% in assay [6] (measured here: combination with BGB IC40, at 0.05 µM); -5.98% and 57.4% in [6] (measured here: combination with cisplatin, at 0.5 µM, stronger effect = higher value); 71.4% and 96.1% in [6] (measured here: combination with cisplatin, at 5 µM, stronger effect = higher value). For the same compound, the inhibition is 93.3% and 87.1% in assay [7] (BGB combo, at 5 µM); 73.2% (inactive) and 66.1% (inactive) in assay [7] (at 0.5 µM); 95.5% and 89.7% in [7] (cisplatin combo, at 5 µM); 77.5% and 72.5% in assay [7] (setting [14]); 73.9% and 60.5% in assay [7] (setting [15]); 90.8% and 89.8% in assay [7] (single agent, at 5 µM). Also, the inhibition was -17.9% and 1.1% in [8] (BGB IC20 combo, at 0.005 µM); -37% and -3.72% in [8] (BGB IC40 combo, at 0.005 µM); 35.1% and 25% in assay [8] (BGB IC40 combo, at 0.05 µM); -24.6% (inactive) and -23.6% (inactive) in assay [8] (at 0.5 µM); 35.1% and 22.3% in [8] (cisplatin combo, at 0.05 µM); -35.6% and 1.18% in assay [8] (cisplatin combo, at 0.5 µM). Besides, the inhibition is 0.299% and -46.4% in [8] (cisplatin combo, at 5 µM); -18.8% and -11.5% in assay [8] (measured here: 5 uM single agent, at 5 µM); 75.4% (inactive) and 77.9% (inactive) in assay [9] (at 0.5 µM); 66.7% and 73.9% in assay [9] (measured here: with BGB IC20, at 0.5 µM); 95.1% and 90.7% in assay [9] (measured here: with BGB IC20, at 5 µM); 78% and 76.7% in assay [9] (measured here: with cisplatin IC20, at 0.5 µM). For the same compound, the inhibition in assay [9] (measured here: with cisplatin IC20, at 5 µM) was 97.1% and 95.9%; in assay [9] (single agent, at 5 µM), 96.4%; in assay [10] (at 0.5 µM), 45.3% (inactive) and 53.2% (inactive); in assay [10] (measured here: BGB combination, at 0.5 µM), 39.5% and 52%; in assay [10] (measured here: BGB combination, at 5 µM) it was 65.6% and 67.5%; in assay [10] (measured here: cisplatin combination, at 0.5 µM), 40.6% and 46.8%. In addition, the inhibition in assay [10] (measured here: cisplatin combination, at 5 µM) is 87% and 90.6%; in [11] (at 0.5 µM) it was 25.8% (inactive) and 24.8% (inactive); in assay [11] (cisplatin combination, at 0.5 µM), 61.9% and 62.5%; in assay [11] (cisplatin combination, at 5 µM), 70.1% and 80%; in assay [11] (measured here: BGB IC40 combination 0.05 uM, at 0.05 µM) it was -13.2% and 17.9%; in assay [11] (single agent, at 5 µM) it was -3.16% and -6.18%. Further, the inhibition in assay [12] (at 0.5 µM) was 16.9% (inactive) and 18.5% (inactive); in assay [12] (cisplatin combo, at 5 µM) it was 84.3% and 94.2%; in assay [12] (measured here: BGB IC40 combination, at 0.05 µM), -16.1% and -7.68%; in assay [12] (measured here: combination with cisplatin, at 0.5 µM) it was 83.1% and 66%; in assay [12] (single agent, at 5 µM), 9.06% and 45.4%; in [13] (at 0.5 µM), 7.42% (inactive) and 10.4% (inactive). Besides, the inhibition is 24% and 34.6% in assay [13] (setting [14]); -0.869% and -3.42% in assay [13] (setting [15]); 30.6% and -23.9% in [13] (single agent, at 0.05 µM); 97.1% and 92.1% in assay [13] (single agent, at 5 µM).

The values are drawn from PubChem BioAssay.
